# Measurements taken from PubChem BioAssay (NCI).
# Compounds without any hit were thinned out: in the full panel of roughly 83,000, 20% have a hit.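 Single-dose data. Exposure time 48 hours. Values below 10 considered active.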 Unmarked numbers belong to inactive results. Calls of active or inactive are those of the source.
# Experiments:
# Assay in all cases: NCI-60 one-dose screen, 48 h (100 = growth as untreated, 0 = no growth, -100 = all killed)
# Settings in all cases: 10 µM unless noted
# HCT-15 colon = test system: HCT-15 colon
# HT29 colon = test system: HT29 colon
# SNB-75 CNS = test system: SNB-75 CNS
# SNB-19 CNS = test system: SNB-19 CNS
# U251 CNS = test system: U251 CNS
# PC-3 prostate = test system: PC-3 prostate
# SK-MEL-5 melanoma = test system: SK-MEL-5 melanoma
# UACC-62 melanoma = test system: UACC-62 melanoma
# LOX IMVI melanoma = test system: LOX IMVI melanoma
# SK-MEL-28 melanoma = test system: SK-MEL-28 melanoma
# SK-MEL-2 melanoma = test system: SK-MEL-2 melanoma
# SN12C renal = test system: SN12C renal
# UO-31 renal = test system: UO-31 renal
# TK-10 renal = test system: TK-10 renal
# ACHN renal = test system: ACHN renal
# CAKI-1 renal = test system: CAKI-1 renal
# A498 renal = test system: A498 renal
# CCRF-CEM leukemia = test system: CCRF-CEM leukemia
# MOLT-4 leukemia = test system: MOLT-4 leukemia
Compound,growth (HCT-15 colon),growth (HT29 colon),growth (SNB-75 CNS),growth (SNB-19 CNS),growth (U251 CNS),growth (PC-3 prostate),growth (SK-MEL-5 melanoma),growth (UACC-62 melanoma),growth (LOX IMVI melanoma),growth (SK-MEL-28 melanoma),growth (SK-MEL-2 melanoma),growth (SN12C renal),growth (UO-31 renal),growth (TK-10 renal),growth (ACHN renal),growth (CAKI-1 renal),growth (A498 renal),growth (CCRF-CEM leukemia),growth (MOLT-4 leukemia)
COc1ccc(-c2nnc(COc3ccc(NS(=O)(=O)c4ccc(OC)cc4)cc3F)o2)cc1,85.1%,91.1%,77.4%,84%,82.2%,56.3%,43.9%,64.8%,86.3%,97%,68.2%,89.8%,51.1%,80.9%,72.1%,64.1%,59.2%,43.1%,60%
CCCCCCC[C@@H](O)CC(=O)N[C@H](CCCCN)C(=O)N[C@H](Cc1c[nH]c2ccccc12)C(=O)NC(CCCCN)C(=O)N[C@H](CC(C)C)C(=O)N[C@H](Cc1ccccc1)C(=O)N[C@H](CCCCN)C(=O)N[C@H](CCCCN)C(=O)N[C@H](CC(C)C)C(=O)N1CCCC1C(=O)N[C@H](CCCCN)C(=O)N[C@H](Cc1ccccc1)C(=O)N[C@H](CC(C)C)C(=O)N[C@H](Cc1c[nH]cn1)C(=O)N[C@H](CC(C)C)C(=O)N[C@H](C)C(=O)N[C@H](CCCCN)C(=O)N[C@H](CCCCN)C(=O)N[C@H](Cc1ccccc1)C(=O)O (some centres undefined),-40.3% (active),-52.7% (active),-62.3% (active),-46.4% (active),-60.5% (active),-55.3% (active),-25.7% (active),-39.2% (active),-38.6% (active),-39.8% (active),-60.1% (active),-40.7% (active),-54.5% (active),-80.4% (active),-50.9% (active),-70.3% (active),-54.1% (active),-39.6% (active),-25.9% (active)
Cc1cc(-c2ccccc2)c(C)n1Cc1ccc(Cl)cc1,32.8%,13.8%,38.5%,61%,25%,57.3%,40.7%,40.7%,45%,55.8%,31.2%,49.3%,50.5%,76.6%,54.8%,21.5%,23.8%,43.5%,17.1%
COc1cc(-c2n[nH]nc2-c2ccc3c(c2)OCCO3)cc(OC)c1OC,6.81% (active),-12.7% (active),25.4%,42.6%,-27.3% (active),16.5%,-39.5% (active),27%,15.2%,38.9%,26.6%,31%,27.1%,52.4%,12.3%,18.4%,-14.6% (active),5.78% (active),5.49% (active)
COc1cccc(NC(=O)c2sc3nc4c(cc3c2N)CCCC4)c1,20.8%,41.5%,18.2%,39.4%,19.8%,19.2%,26.3%,33.2%,40.5%,48.9%,33.7%,58.9%,40%,55.7%,44.2%,31%,17.6%,13.6%,17.8%
c1cc(-c2ccc3c(c2)OCO3)n2nccc2n1,97.2%,103%,84.5%,101%,95.8%,93.9%,98.2%,113%,102%,105%,108%,108%,90.9%,104%,98.2%,94.4%,81.5%,100%,97.1%
Cc1cccc(NC(=O)c2sc3nc4c(cc3c2N)CCCC4)c1,23.9%,15.4%,34.5%,50.5%,34.4%,26.6%,33.9%,26.5%,40.3%,53%,54.9%,51.8%,54.2%,70.7%,48.9%,40.8%,44.3%,19.4%,33.6%
COc1cc(OC)cc(-c2n[nH]nc2-c2ccc3c(c2)OCO3)c1,25.7%,1% (active),-8.14% (active),45.1%,7.92% (active),19.4%,20.2%,27.5%,34.4%,32%,14.4%,49.1%,44.9%,59.5%,42.7%,36.5%,-1.56% (active),10.4%,31.3%
CC1=NN2C(=NC3=C(CCC/C3=C\c3ccc(Cl)cc3)C2c2ccc(Cl)cc2)S1 (centres undefined),89.3%,48.1%,100%,84.3%,85.9%,95.3%,96.6%,83%,60.6%,99.3%,86.3%,102%,86.1%,111%,98.2%,99.9%,87.6%,84.7%,72.9%
O=C(NCCCN1CCN(CCCNC(=O)C2CCCCC2)CC1)C1CCCCC1,97.5%,108%,88.7%,107%,96.9%,91.3%,105%,98.3%,101%,99.7%,98%,97.1%,85.7%,113%,99.5%,87.2%,105%,91.9%,94.1%
Cc1nc2sccn2c1-c1csc(Nc2ccccc2Cl)n1,34.2%,15.4%,56.9%,65.6%,42.1%,53.5%,11.5%,46.7%,45.5%,65.6%,33.9%,57.1%,42.4%,61%,58.9%,34.6%,31.5%,48.6%,17%
NS(=O)(=O)c1ccc(CN2C(=O)c3cccc4cccc(c34)C2=O)cc1,88.5%,102%,83.9%,100%,99%,93.3%,96.8%,97.1%,96.2%,113%,93%,93.1%,57.3%,81.8%,88.1%,75.9%,108%,85.8%,95.5%
CN(C)c1ncc(-c2ccc(C(F)(F)F)cc2)c(NC2CCCCCC2)n1,77.4%,34.4%,78.2%,71.8%,40.1%,22%,39.6%,31.4%,66.2%,48.9%,56.6%,45.9%,31%,65.2%,16.5%,85.5%,81.2%,45.5%,76.5%
Clc1cccc(Cl)c1Cn1c(-c2cncs2)nc2ccccc21,79.5%,91.5%,83.1%,97.8%,93.7%,62.2%,58.9%,61.2%,85%,105%,73.3%,81.6%,68.3%,85.1%,86.8%,66.5%,125%,85%,62.9%
CCOC(=O)c1ccccc1NC(c1ccccc1)c1ccc2cccnc2c1O (centres undefined),23%,39.4%,52.7%,30.9%,17.7%,25.4%,4.23% (active),12.8%,11.9%,38.3%,50.9%,35.2%,21%,37.3%,14.4%,15.9%,38.4%,9.7% (active),12.6%
Cc1cccc(NC(=O)c2sc3nc4c(cc3c2N)CCC4)c1C,20.1%,1.41% (active),13.9%,38%,16.6%,11.2%,24.4%,28.7%,24.5%,57.8%,26.3%,41.2%,43.4%,35%,48.4%,30.5%,8.64% (active),10.7%,22.6%
